# Compounds with a hit are over-represented: about 0.84% of the library has one in this group of screens.
# NCOA3 inh: inhibits human SRC3 coactivator. Q9Y6Q9. hit rate 0.17% among 360,000. inhibition, % at 3.6 µM. AID 588352. HEK293 GAL4-SRC3 luciferase reporter, luminescence;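 active = inhibition above a per-campaign cutoff, the mean of all compounds plus 3 SD, cut at about 60% in these data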;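 also: 0% = DMSO-treated cells and 100% = gossypol-treated cells at 36 µM; higher means less SRC3-driven luciferase light from the GAL4 reporter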
# SRC2 inh: human SRC2 (NCOA2) inhibition; Q15596; HEK293 GAL4-SRC2 luciferase reporter, luminescence; inhibition, % at 9 µM; hit rate 0.17% among 370,000; AID 651957;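 active = inhibition above the mean inhibition of all tested compounds plus 3 SD, set per campaign, cut at about 52% in these data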;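 also: 0% = DMSO treated cells and 100% = cells given Gossypol at 36 µM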
# COUP-TFII inh: blocks human COUP-TFII nuclear receptor | HEK293T NGFI-A luciferase reporter, luminescence | inhibition, % at 8.6 µM | hit rate 0.7% among 370,000 | AID 686940;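 active = inhibition above a per-plate cutoff, mean inhibition of test wells between control levels plus 3 SD, cut at about 38% in these data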;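 also: cells cotransfected with COUP-TFII expression vector driving the NGFI-A reporter; 0% = median of COUP-TF2 test wells and 100% = reporter-only cells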
# NR5A2 inv ag: inverse agonists of human LRH-1 (NR5A2). O00482. HEK293T StAR-luciferase reporter, LRH-1 transfected, 24 h. inhibition, % at 3.6 µM. hit rate 0.13% among 360,000;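 active = inhibition above the mean inhibition of all tested compounds plus 3 SD, cut at about 73% in these data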;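 also: 0% = DMSO wells and 100% = reporter-only cells lacking LRH-1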
# Target sequence (O00482 whole entry, looked up): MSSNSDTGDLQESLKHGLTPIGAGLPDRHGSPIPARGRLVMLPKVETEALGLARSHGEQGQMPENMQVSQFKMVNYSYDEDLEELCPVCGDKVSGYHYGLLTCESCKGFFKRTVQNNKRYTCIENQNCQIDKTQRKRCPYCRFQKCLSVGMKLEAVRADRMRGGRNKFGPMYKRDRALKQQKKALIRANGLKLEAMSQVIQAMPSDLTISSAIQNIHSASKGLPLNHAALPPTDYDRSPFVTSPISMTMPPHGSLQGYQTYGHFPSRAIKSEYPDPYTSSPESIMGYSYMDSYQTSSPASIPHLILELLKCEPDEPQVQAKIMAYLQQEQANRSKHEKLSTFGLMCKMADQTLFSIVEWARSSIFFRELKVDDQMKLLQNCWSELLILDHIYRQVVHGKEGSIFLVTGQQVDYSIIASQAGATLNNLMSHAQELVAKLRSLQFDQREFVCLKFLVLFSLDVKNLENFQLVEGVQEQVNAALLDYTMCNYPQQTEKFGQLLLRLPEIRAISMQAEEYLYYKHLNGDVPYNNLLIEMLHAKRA
# NCOA1 inh: human NCOA1 inhibition; Q15788; inhibition, % at 3.6 µM; AID 588354; hit rate 0.12% among 360,000; HEK293 GAL4-SRC1 luciferase reporter, luminescence;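 active = inhibition above the campaign mean plus 3 SD, with each screening campaign given its own cutoff, cut at about 60% in these data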;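 also: 0% = DMSO treated cells and 100% = gossypol at 36 µM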
# VP16 Luc counter: counter-screen for COUP-TFII antagonists: inhibitors of VP16. shares compounds with COUP-TFII inh. HEK293 Gal4-VP16 luciferase reporter, luminescence. inhibition, % at 8.5 µM. hit rate 25% among 2,500; in the data active = inhibition above about 13%
# NR2F2 inh conf: COUP-TFII (NR2F2) inhibition, confirmation assay; shares compounds with COUP-TFII inh; HEK293 NGFI-A luciferase reporter, luminescence; inhibition, % at 8.5 µM; hit rate 45% among 2,500; AID 687008;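 active = mean inhibition over three repeats above a set limit taken from the earlier primary screen, cut at about 38% in these data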;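 also: 100% = cells given the luciferase reporter alone without the COUP-TF2 vector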
# An asterisk follows results filed as active; i = inactive; x = not tested or not shown.
SMILES,NCOA3 inh,SRC2 inh,COUP-TFII inh,NR5A2 inv ag,NCOA1 inh,VP16 Luc counter,NR2F2 inh conf
O=C(Nc1cccc(C(F)(F)F)c1)c1ccc2sc([C@H]3C[C@H](O)[C@@H](CO)O3)nc2c1,13,-7,58*,12,15,3,24
Cc1cc(C(=O)COC(=O)c2ccccc2O)c(C)n1Cc1cccs1,87*,86*,97*,94*,90*,81*,104*
CN(Cc1ccccc1)C(=O)OCc1cn(Cc2cccc(Cl)c2)nn1,x,-17,-6,x,x,x,x
CCN(CC)C(=O)CC[C@H]1CC[C@]2(CCCN(Cc3ccncc3)C2)O1,x,10,0,x,x,x,x
Cn1c(=O)c(=O)n(C)c2cc(S(=O)(=O)N3CCN(c4ccccc4Cl)CC3)ccc21,x,-14,0,x,x,x,x
Cc1nc2c(-c3ccc(F)cc3)cnn2c(N)c1-c1ccccc1,71*,70*,82*,63,70*,32*,82*
CN1CC=C(c2ccc(C(F)(F)F)cc2)N(c2ccc(Br)cc2)C1=O,x,0,8,x,x,x,x
Cc1cccc(NC(=O)C2CCCN2S(=O)(=O)c2cccnc2)c1C (centres undefined),x,9,-3,x,x,x,x
Cc1nn(-c2ccccc2)c2sc(C(=O)NC3CCCc4ccccc43)cc12 (centres undefined),x,-2,9,x,x,x,x
Cc1cc(N2CCN(C(=O)Oc3ccc(-c4ccccc4)cc3)CC2)c2ccccc2n1,x,18,62*,x,x,-1,36
COC[C@@H](O)[C@H]1OCc2cc(OC)ccc2[C@@H]1/C=C/c1ccccc1,x,1,-3,x,x,x,x
COC(=O)c1ccc(CSc2nnc(-c3c[nH]c4ccccc34)n2-c2ccccc2)cc1,-8,-2,20,13,-4,x,x
COc1cccc(CNc2nc(NCC3CC3)nc3ccsc23)c1OC,21,41,59*,34,6,-3,19
CCOc1ccc(-n2c(-c3ccc(Br)cc3)c[n+]3c2CCCCC3)cc1,42,16,25,54,11,x,x
c1ccc(-c2cccc(CNc3nc(-c4ccccn4)nnc3-c3ccccc3)c2)cc1,x,x,51*,x,x,-2,8
Cc1nc(-c2ccc(NC(=O)c3ccco3)cc2)cs1,-3,43,41*,-41,-27,-4,-4
COC(=O)[C@]12C[C@H](CC(=O)NCc3cccc(C(F)(F)F)c3)C(=O)N(Cc3ccc(Cl)cc3Cl)C1=C[C@H](COCc1ccccc1)O[C@@H]2C,x,-7,-3,x,x,x,x
Cc1ccc(C)c(N2CCN(C(=O)C3CCN(S(=O)(=O)c4c(C)noc4C)CC3)CC2)c1,2,22,53*,27,18,-4,33
CCCN(C(=O)CCc1cn(CCC)c2ccccc12)c1ccc(Oc2cccnc2)cc1,x,-16,0,x,x,x,x
C[C@@H]1Cc2cc(O)cc(O)c2C(=O)O1,x,-12,-3,x,x,x,x
O=C(NCCc1ccccc1)c1ccc2c(c1)OCCCO2,74*,88*,88*,78*,74*,72*,91*
OC[C@@H]1CN(Cc2ccc(-c3ccccc3)cc2)C[C@H](n2cnc3c(NCc4ccc(F)cc4)ncnc32)O1,7,45,75*,29,8,2,54*
O=C(c1ccccc1)c1ccc2ccccc2c1,-42,-39,-32,-11,-33,x,x
COc1ccc(NC(=O)N2CCN(c3nc(-c4cccc(OC)c4)cs3)CC2)cc1,19,1,40*,-5,3,-14,14
Cc1ccccc1Cn1c(C)nc2ccccc21,24,35,47*,37,31,3,46*
SMILES,NCOA3 inh,SRC2 inh,COUP-TFII inh,NR5A2 inv ag,NCOA1 inh,VP16 Luc counter,NR2F2 inh conf
CCN(CC)S(=O)(=O)c1cc(NC(=O)C(=O)c2c(-c3ccccc3)cc3ccccn23)ccc1C,-2,8,39*,5,1,12,18
O=C(Nc1ccccc1)c1ccc(S(=O)(=O)NCc2cccnc2)cc1,-1,4,32,-6,29,x,x
O=C(C1CCCN(S(=O)(=O)c2cccc3nsnc23)C1)N1CCc2ccccc2C1 (centres undefined),-7,32,41*,-15,-9,-6,2
COc1cccc(-c2csc(N3CCN(C(=O)Nc4ccc(Cl)cc4)CC3)n2)c1,-34,2,1,-32,-4,x,x
Nc1cc(-c2cccc(Br)c2)nn1Cc1ccccc1,8,-3,4,5,-16,x,x
Cc1ccc(NC2=C/C(=N/S(=O)(=O)c3cccs3)c3ccccc3C2=O)cc1C,-30,-26,8,-19,-3,x,x
N#Cc1ccc(Cn2ccc3ccc(-c4ccc5ccn(C(=O)C6CCC6)c5c4)cc32)cc1,x,-8,8,x,x,x,x
Cc1cc(C)n(-c2ccc(C(=O)Nc3cccc([N+](=O)[O-])c3)cc2)n1,18,-10,13,1,6,x,x
O=C(OC12CCCN(C1)/C(=C/c1cccnc1)C2)c1ccccc1 (centres undefined),x,25,19,x,x,x,x
CN1C(=O)c2cc(NC(=O)Nc3ccccc3F)ccc2OC[C@H]2O[C@@H](CC(=O)NCc3ccc(-c4ccccc4)cc3)CC[C@@H]21,x,8,7,x,x,x,x
Cc1nc2ccc3nc(NC(=O)c4ccc5c(c4)OCCO5)sc3c2s1,1,-39,-3,8,-16,x,x
CN(C)c1ccc(CC(=O)N2CCCC(c3cc(C(=O)Nc4ccc(C(C)(C)C)cc4)no3)C2)cc1 (centres undefined),-7,12,64*,16,-6,14*,61*
COc1cccc(C(C)(O)c2nc(-c3ccc(N(C)C)cc3)cs2)c1 (centres undefined),-9,15,55*,10,13,-22,34
O[C@@H]1CN(Cc2ccc(-n3cccn3)cc2)CC[C@H]1N1CCN(c2ccccc2F)CC1,-9,10,49*,27,7,9,36
Cc1cc(C(=O)Nc2ccc(Cl)cc2)c(C)n1-c1ccccc1,86*,76*,86*,83*,85*,81*,99*
Cc1cc(N2CCN(C(=O)OC(C)(C)C)C[C@@H]2C)ccc1N1CCN(Cc2ccccc2)[C@H](C)C1,x,19,23,x,x,x,x
Cc1cc(O)c(C(=O)/C=C/c2cccc([N+](=O)[O-])c2)c(=O)o1,5,-37,-5,19,-6,x,x
CC(=O)N1CCc2cc(S(=O)(=O)NCCC(=O)N(C)C3CCCCC3)ccc21,x,7,22,x,x,x,x
O=C(Cc1coc2cc3c(cc12)CCC3)OCC(=O)N1CCCC1=O,26,54*,44*,12,11,28*,13
O=C(Nc1ccc(N2CCOCC2)nc1)c1ccc(C(F)(F)F)cc1,19,24,49*,1,8,10,35
